Reference: ChEMBL document CHEMBL3433997, “St. Jude Leishmania screening dataset” (2016)

Tests used:
Format in all cases: functional
[1] = target: Solute carrier family 2, facilitated glucose transporter member 1 (Homo sapiens) (UniProt P11166); test: ST_JUDE_LEISH: Cytotoxicity at 2uM final concentration against transgenic Leishmania Mexicana promastigotes LmGLUT1 that are glucose transport deficient and complemented with the human glucose transporter GLUT1. Activity is measured by DNA content using SYBR green in vitro
[2] = target: Hexose transporter 1 (Plasmodium falciparum) (UniProt O97467); test: ST_JUDE_LEISH: Cytotoxicity at 2uM final concentration against transgenic Leishmania Mexicana promastigotes LmPfHT that are glucose transport deficient and complemented with the Plasmodium falciparum hexose transporter. Activity is measured by DNA content using SYBR green in vitro
[3] = target: Glucose transporter (Leishmania mexicana) (UniProt O61059); test: ST_JUDE_LEISH: Cytotoxicity at 2uM final concentration against transgenic Leishmania Mexicana promastigotes LmGT2 that are glucose transport deficient and complemented with the L. Mexicana glucose transporter 2. Activity is measured by DNA content using SYBR green in vitro

Sequence of Solute carrier family 2, facilitated glucose transporter member 1 (Homo sapiens) (P11166 whole entry): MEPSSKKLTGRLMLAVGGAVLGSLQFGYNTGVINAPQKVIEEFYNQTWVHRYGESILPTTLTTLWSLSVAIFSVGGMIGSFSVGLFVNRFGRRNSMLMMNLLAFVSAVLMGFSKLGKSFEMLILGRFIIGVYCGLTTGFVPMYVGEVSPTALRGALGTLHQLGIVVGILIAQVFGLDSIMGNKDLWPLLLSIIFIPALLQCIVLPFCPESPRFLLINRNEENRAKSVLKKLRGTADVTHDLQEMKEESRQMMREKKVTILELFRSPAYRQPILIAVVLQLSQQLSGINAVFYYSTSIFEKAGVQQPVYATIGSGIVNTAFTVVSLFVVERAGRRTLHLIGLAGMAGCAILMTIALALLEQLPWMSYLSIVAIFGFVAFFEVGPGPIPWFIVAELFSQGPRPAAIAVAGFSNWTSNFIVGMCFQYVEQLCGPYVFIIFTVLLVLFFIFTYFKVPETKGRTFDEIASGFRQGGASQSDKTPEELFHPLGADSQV

Compound | inhibition [1] [%] | inhibition [2] [%] | inhibition [3] [%]
Cc1cc(N[C@@H](Cc2ccccc2)C(=O)NCCOc2ccccc2)nc(NCCc2cccs2)n1 | 8.11 | 7.52 | 6.47
Fc1ccc2[nH]c(-c3cccc(-c4cccc(CNCc5ccccc5)c4)c3)nc2c1 | 0.07 | -0.96 | -0.93
CCCCNCC(O)COc1ccccc1-c1ccc(N/N=C/c2cccc3ccccc23)nn1 (stereo not given) | 3.78 | 3.6 | 1.78
Cc1ccc(/C=C/C(=O)NCCCCCN2CCCN(C(=O)Nc3ccc(Cl)c(Cl)c3)CC2)cc1 | 1.97 | 2.34 | 4.4
COc1ccc(Cc2c(Cl)nc3nc(N)nc(N)c3c2C)c(OC)c1OC | 5.35 | 12.4 | 5.26
CC(C)(C)c1ccc2[nH]c(-c3ccc(/C=C/C(=O)NCc4cccc(C(F)(F)F)c4)cc3)nc2c1 | 3.32 | 5.66 | 2.22
Oc1ccc(Cl)cc1CN1CCCC(COC(c2ccc(F)cc2)c2ccc(F)cc2)C1 (stereo not given) | 0.85 | 1.7 | -2.44
Cc1c(Cl)cccc1S(=O)(=O)Nc1cccc(CCN2CCC(N3CCCCC3)CC2)c1 | 2.7 | 4.32 | 2.25
O=C(CSc1nccn1Cc1ccco1)Nc1cc(C(F)(F)F)ccc1Cl | 13.1 | 10.5 | 9.28
CN(C)CCN(C)Cc1cccc(-c2cccc(NC(=O)c3cccc(C#N)c3)c2)c1 | 2.87 | 2.86 | 4.89
C=CCC(CC=C)N1C(=O)C(c2ccccc2)(c2ccccc2)N=C1N | 0.75 | -0.83 | 0.62
COc1ccc(-c2cnc3[nH]cc(-c4ccc(C(=O)O)c(C)c4)c3c2)cn1 | 0.31 | -0.48 | 0.32
CC(=O)Nc1ccc(CCNC(C)Cc2ccc(C(=O)Nc3ccc(CC(C)NCCc4cccc(Cl)c4)cc3)cc2)cc1 (stereo not given) | 2.17 | -1.77 | 0.98
CN(C)c1ccc(NC(=O)Nc2ccnc3ccccc23)cc1Br | 8.81 | 8.16 | 6.85
CS(=O)(=O)CCNCc1nc(-c2ccc3c(Nc4ccc(Oc5ccccn5)cc4)ccnc3c2)cs1 | 5.17 | 4.96 | 2.64
CCCC1(NC[C@@H](O)[C@H](Cc2ccccc2)NC(=O)c2cc(NCC)cc(N3CCCCS3(=O)=O)c2)CC1 | 1.58 | 1.33 | -0.73
CCn1ncc2c(N3CCCC3=O)cc(C(=O)N[C@@H](Cc3ccccc3)[C@H](O)CNC(C)(C)c3cccc(C(F)(F)F)c3)cc21 | -0.71 | 0.84 | 5.42
Cc1nc2ccc3ccc(CNc4ccc5c(c4)CN([C@H](CCC(=O)O)C(=O)O)C5=O)cc3c2c(=O)[nH]1 | 3.36 | 2.42 | 10
CCCC(=O)NC(NC(=S)Nc1ccc([N+](=O)[O-])cc1)C(Cl)(Cl)Cl (stereo not given) | -1.2 | -0.54 | -0.01
O=C(Nc1ccnc(-c2cccnc2)n1)c1cc(C(F)(F)F)cc(C(F)(F)F)c1 | -1.69 | 0.27 | -3.85
N=C(N)c1ccc2[nH]c(SCc3ccccc3)nc2c1 | 1.18 | 1.38 | 0.24
CN1CCCc2cc(NC(=O)C=Cc3ccc(-c4ccc(F)cc4F)o3)ccc2C1 | 6.23 | 5.24 | 8.04
O=C(CN1CCC2(CCC1=O)CC(=O)c1ccccc1O2)NCCN1CCOCC1 (stereo not given) | 2.45 | 7.44 | 4.93
COc1ccc(-c2csc(NC(=O)CCC(=O)O)n2)cc1OC | 0.77 | 1.36 | 3.83
Cc1[nH]c(C)c(-c2ccc(OCc3ccc(F)cc3)cc2)c(=O)c1Br | 0.17 | -1.87 | -1.56
Cc1nc(C)c(C2CCC(c3ccc(Cl)cc3)CC2)c(O)c1Cl (stereo not given) | 5.98 | 56.3 | -0.48
COc1cc2ncnc(Nc3ccc4nc(Cc5ccccc5)[nH]c4c3)c2cc1OC | 1.2 | 1.95 | 2.53
O=c1cc(NCCCCNCc2cccc(C(F)(F)F)c2)[nH]c2ccccc12 | 9.62 | 7.88 | 5.78
O=[N+]([O-])c1cccc(C=NNc2nc(=Nc3ccccc3)[nH]c(=Nc3ccccc3)[nH]2)c1 | 4.34 | 7.8 | -0.18
COc1ccc2nccc(NC(=O)C3(O)CCC(NCc4ncc5c(c4Cl)OCCO5)CC3)c2n1 (stereo not given) | 7.91 | 8.5 | 2.13
